# Measurements taken from PubChem BioAssay (NCATS).
# Activity calls are given as the source filed them. The call rests on the fitted dose curve; in most records, active means well fitted activation curve with a large enough effect; inconclusive means small, poorly fitted or top-dose-only effect; inactive means no such curve, though single readings can be large or run the other way.
# Molecular target: Parathyroid hormone/parathyroid hormone-related peptide receptor (Homo sapiens) (UniProt Q03431)
# Sequence (Q03431 whole entry, looked up): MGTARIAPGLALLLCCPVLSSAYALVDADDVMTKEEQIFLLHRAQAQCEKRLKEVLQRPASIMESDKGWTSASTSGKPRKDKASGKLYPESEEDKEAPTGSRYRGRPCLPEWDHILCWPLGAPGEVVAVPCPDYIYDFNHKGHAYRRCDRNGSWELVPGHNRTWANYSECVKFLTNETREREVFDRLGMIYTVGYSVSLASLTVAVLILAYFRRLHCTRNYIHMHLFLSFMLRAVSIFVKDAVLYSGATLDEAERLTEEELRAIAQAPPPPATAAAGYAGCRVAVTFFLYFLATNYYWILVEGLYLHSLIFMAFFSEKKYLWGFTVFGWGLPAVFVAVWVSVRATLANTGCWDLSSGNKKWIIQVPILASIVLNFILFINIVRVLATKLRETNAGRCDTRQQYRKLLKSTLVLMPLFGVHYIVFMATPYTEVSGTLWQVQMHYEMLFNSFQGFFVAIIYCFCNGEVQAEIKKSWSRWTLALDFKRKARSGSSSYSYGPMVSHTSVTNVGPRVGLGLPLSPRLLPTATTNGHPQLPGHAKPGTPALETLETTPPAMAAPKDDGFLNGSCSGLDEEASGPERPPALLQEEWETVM
# Experiment: qHTS for PTHR1 Agonists: Optimization Screen against the NCGC LOPAC library (AID 1347079)
# Details: HEK293 GP2 PTHR1 GloSensor cAMP luminescence, 1 h; series mostly up to 57.1 µM
# Text: The goal of the proposed studies is to discover new compounds that act as potent agonists on the parathyroid hormone receptor type-1 (PTHR1). The PTHR1 plays critical roles in maintaining blood calcium and phosphate levels, as well as in controlling bone remodeling. PTHR1 agonists could thus be useful for treating diseases such as hypoparathyroidism and osteoporosis. In the former disease, an agonist drug would help maintain normal blood calcium and phosphate levels under conditions of parathyroid hormone deficiency. In the latter disease, an agonist drug would stimulate new bone formation and thus reduce the risk of fracture, under conditions of bone fragility, as occurs in aging. We performed an optimization assay of the quantitative high-throughput screening (qHTS) for the parathyroid hormone receptor type-1 (PTHR1) against the NCGC LOPAC library collection of […] compounds using a unique HEK-293-derived cell line (GP2) that expresses the PTHR1 and a GloSensor cAMP reporter construct. Increase in signal (activation / agonist) is the desired outcome for compounds of interest. NIH Chemical Genomics Center [NCGC] NIH Molecular Libraries Probe Production Centers Network [MLPCN] MLPCN Grant: P01 DK011794 Assay Submitter (PI): Thomas Gardella PhD, Massachusetts General Hospital
# Reagents / Controls: M-PTH (1-15) peptide hormone fragments was provided by the assay provider and was used as a control. Column 1 was treated with M-PTH titration (1:2 dilution) beginning with a final concentration of 10uM. Column 2 was treated with M-PTH final concentration of 10uM. Columns 3 and 4 were treated with DMSO only to assess background and noise signal. Assay Steps: Four microLiter of cells suspension was dispensed in a 1536-well assay plate at a final density of 3000 cells/well. The plates were incubated overnight, after which 4uL of 0.5mM of BloTium Luciferin plus 0.5mM IBMX was added. Next, the plate was incubated at 37C for 1hr before 23nL of compound (at various final concentrations from 40uM to 0.32uM) and control were added using a 1536-well array Kalypsys pin-tool. The treated plates were again incubated at 37C for another hour. Luminescence signal was obtained using the PerkinElmer ViewLux plate reader after 15min or room temperature incubation.
row,SMILES,outcome
1,C[C@H](Cc1ccccc1)Nc1ncnc2c1ncn2[C@@H]1O[C@H](CO)[C@@H](O)[C@H]1O,inactive
2,CCc1ccc(/C=C2/SC(=S)NC2=O)cc1,inactive
3,Nc1c(S(=O)(=O)O)cc(Nc2ccc(Nc3nc(Cl)nc(Nc4ccc(S(=O)(=O)O)cc4)n3)c(S(=O)(=O)O)c2)c2c1C(=O)c1ccccc1C2=O,inactive
4,Oc1cc2c(c(Cl)c1O)CCNCC2c1ccccc1 (stereo not drawn),inactive
5,N#C/C(=C\c1ccc(O)c(O)c1)C(=O)Nc1ccccc1,inactive
6,O=Nc1c(-c2c(O)[nH]c3ccccc23)[nH]c2ccccc12,inactive
7,CN1C2CCCC1CC(NC(=O)c1nn(C)c3ccccc13)C2 (stereo not drawn),inactive
8,S=C(Nc1ccccc1)Nc1nccs1,inactive
9,C/C=C/CC(C)C(O)C1C(=O)NC(CC)C(=O)N(C)CC(=O)N(C)C(CC(C)C)C(=O)NC(C(C)C)C(=O)N(C)C(CC(C)C)C(=O)NC(C)C(=O)NC(C)C(=O)N(C)C(CC(C)C)C(=O)N(C)C(CC(C)C)C(=O)N(C)C(C(C)C)C(=O)N1C (stereo not drawn),inactive
10,CC[N+](CC)(CC)CC,inactive
11,C1CCC(N=C(NC23CC4CC(CC(C4)C2)C3)N2CCOCC2)CC1,inactive
12,O=C1c2ccccc2C(=O)c2c(NCCc3ccc(O)cc3)ccc(NCCc3ccc(O)cc3)c21,inactive
13,Cc1cccc(/C=C/c2ccccc2)n1,inactive
